The results in this text go back to PubChem BioAssay (EPA / NIEHS).

Structures are written as SMILES. Calls of active or inactive are those of the source. How the source made its calls: active means hit-call score of the fitted dose curve at least 0.9, where 1 is the maximum; inactive means score below 0.9.

As usually defined, the AC50 is the midpoint of the concentration-response curve, whichever way the signal moves.

Sequence of Fatty acid synthase (Homo sapiens) (P49327 whole entry, looked up): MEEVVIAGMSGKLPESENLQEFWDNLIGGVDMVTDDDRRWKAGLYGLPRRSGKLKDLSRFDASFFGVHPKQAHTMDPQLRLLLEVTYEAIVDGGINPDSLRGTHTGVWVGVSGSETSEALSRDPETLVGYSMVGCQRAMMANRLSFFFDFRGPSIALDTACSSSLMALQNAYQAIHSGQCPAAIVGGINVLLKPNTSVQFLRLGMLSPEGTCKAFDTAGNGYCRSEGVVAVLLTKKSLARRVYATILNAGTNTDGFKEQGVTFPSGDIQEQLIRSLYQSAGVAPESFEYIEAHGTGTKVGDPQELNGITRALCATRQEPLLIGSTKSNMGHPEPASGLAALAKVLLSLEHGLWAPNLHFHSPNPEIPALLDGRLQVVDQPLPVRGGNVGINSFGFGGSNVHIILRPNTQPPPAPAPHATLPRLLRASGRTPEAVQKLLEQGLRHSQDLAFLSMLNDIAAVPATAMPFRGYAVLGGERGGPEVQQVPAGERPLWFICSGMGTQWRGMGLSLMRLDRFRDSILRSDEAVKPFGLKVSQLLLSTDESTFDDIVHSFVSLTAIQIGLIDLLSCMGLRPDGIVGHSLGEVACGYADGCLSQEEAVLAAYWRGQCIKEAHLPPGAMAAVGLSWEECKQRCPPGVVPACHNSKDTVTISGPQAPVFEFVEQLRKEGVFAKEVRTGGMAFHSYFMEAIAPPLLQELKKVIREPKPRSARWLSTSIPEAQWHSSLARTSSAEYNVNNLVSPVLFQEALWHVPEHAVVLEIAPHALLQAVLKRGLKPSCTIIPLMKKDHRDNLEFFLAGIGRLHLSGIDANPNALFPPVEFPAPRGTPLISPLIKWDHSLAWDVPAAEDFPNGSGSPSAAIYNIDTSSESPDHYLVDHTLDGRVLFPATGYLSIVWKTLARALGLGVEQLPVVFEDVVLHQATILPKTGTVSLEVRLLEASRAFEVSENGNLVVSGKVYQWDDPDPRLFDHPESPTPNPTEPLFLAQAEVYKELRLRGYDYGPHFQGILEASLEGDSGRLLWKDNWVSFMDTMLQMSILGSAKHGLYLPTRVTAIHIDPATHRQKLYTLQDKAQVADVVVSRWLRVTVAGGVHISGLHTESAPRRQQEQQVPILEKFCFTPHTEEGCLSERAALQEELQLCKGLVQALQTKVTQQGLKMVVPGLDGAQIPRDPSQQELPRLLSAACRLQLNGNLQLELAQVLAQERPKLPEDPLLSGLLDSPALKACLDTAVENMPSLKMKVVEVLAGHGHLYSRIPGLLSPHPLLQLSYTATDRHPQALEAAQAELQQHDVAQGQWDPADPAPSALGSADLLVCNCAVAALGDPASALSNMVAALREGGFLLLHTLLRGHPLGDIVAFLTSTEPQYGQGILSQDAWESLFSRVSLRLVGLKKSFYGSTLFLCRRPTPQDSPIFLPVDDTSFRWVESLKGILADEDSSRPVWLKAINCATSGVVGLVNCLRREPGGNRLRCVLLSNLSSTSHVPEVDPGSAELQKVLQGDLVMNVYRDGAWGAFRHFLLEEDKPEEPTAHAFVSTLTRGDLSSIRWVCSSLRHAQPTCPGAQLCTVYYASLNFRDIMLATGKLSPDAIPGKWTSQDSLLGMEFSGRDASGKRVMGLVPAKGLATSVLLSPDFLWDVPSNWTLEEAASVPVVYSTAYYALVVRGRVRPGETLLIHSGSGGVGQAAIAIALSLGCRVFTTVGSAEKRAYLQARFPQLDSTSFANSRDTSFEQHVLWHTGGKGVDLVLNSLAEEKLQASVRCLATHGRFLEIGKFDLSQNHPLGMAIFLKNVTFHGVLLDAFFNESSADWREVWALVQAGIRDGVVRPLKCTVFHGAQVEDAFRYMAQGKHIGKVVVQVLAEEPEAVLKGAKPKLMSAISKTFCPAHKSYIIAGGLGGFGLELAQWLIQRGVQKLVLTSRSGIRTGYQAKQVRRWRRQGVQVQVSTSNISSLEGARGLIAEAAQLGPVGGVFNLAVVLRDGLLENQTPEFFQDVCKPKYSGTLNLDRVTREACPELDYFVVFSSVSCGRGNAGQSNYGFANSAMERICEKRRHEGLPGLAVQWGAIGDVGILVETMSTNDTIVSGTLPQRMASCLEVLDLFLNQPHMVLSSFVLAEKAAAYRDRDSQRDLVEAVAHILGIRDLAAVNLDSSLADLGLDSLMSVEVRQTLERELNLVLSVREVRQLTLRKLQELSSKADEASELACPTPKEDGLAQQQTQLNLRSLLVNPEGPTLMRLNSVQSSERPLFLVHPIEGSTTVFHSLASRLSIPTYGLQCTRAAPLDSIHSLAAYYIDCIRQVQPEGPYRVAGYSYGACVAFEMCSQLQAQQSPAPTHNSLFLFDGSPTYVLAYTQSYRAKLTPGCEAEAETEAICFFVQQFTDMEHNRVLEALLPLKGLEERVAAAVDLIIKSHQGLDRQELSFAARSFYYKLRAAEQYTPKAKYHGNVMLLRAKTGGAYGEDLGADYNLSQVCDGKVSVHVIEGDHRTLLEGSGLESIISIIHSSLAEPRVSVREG

Read-out in the first assay: Fatty acid synthase (Homo sapiens) (UniProt P49327)
Put plainly: LTEA_HepaRG_FASN: Life Technologies and Expression Analysis (LTEA) Assay for Fatty Acid Synthase (FASN) using HepaRG (AID 2283448).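 On AC50: differentiated human HepaRG liver cells in serum-free induction medium.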 The following applies: mRNA level, 48 h; actives raise or lower the signal. The method, boiled down:
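Differentiated HepaRG cells in serum-free induction medium exposed 48 h in duplicate to eight half-log concentrations, top 100 uM, 0.5% DMSO. FASN mRNA by qRT-PCR normalised to ACTB, GAPDH, POLR2A; bidirectional fit versus DMSO.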
`CN(C)[C@@H]1C(=O)C(C(N)=O)=C(O)[C@@]2(O)C(=O)C3=C(O)c4c(O)cccc4[C@@](C)(O)[C@H]3[C@H](O)[C@@H]12`: the result was inactive. Take `CCOC(=O)CC(SP(=O)(OC)OC)C(=O)OCC` (centres undefined): the call was inactive. Take `COc1cc(OC)nc(Sc2cccc(Cl)c2C(=O)O)n1`: the compound was classed as inactive. Regarding `CCCOc1nn(C(=O)NS(=O)(=O)c2ccccc2C(=O)OC)c(=O)n1C`, the compound was classed as inactive.

As to `CCOP(=S)(OCC)SCCSCC`, the compound was called inactive. Same read-out and setting: under `S=C1NCCN1` stands “inactive”. Turning to `CON=C(C(=O)OC)c1ccccc1CON=C(C)c1cccc(C(F)(F)F)c1`, the outcome was inactive. For `COP(=O)(OC)SCn1c(=O)oc2cc(Cl)cnc21`, the result was inactive. As to `O=[N+]([O-])c1cc(C(F)(F)F)c(Cl)c([N+](=O)[O-])c1Nc1ncc(C(F)(F)F)cc1Cl`, the AC50 was 50 µM (active). Take `CCC(=O)Nc1ccc(Cl)c(Cl)c1`: the AC50 was 30.8 µM (active). On to `Cc1ccn2nc(S(=O)(=O)Nc3c(F)cccc3F)nc2n1`, for which the compound was classed as inactive. On to `N#CSCSC#N`, for which the AC50 was 64.6 µM (active).

With `C=C(C)[C@H]1Cc2c(ccc3c2O[C@@H]2COc4cc(OC)c(OC)cc4[C@@H]2C3=O)O1`, the AC50 is 20.8 µM (active).

`CC(C)=CC1C(C(=O)OCN2C(=O)C3=C(CCCC3)C2=O)C1(C)C` (centres undefined): the compound was classed as inactive. Turning to `CCC(=NOC/C=C/Cl)C1=C(O)CC(C2CCOCC2)CC1=O` (centres undefined), the compound was called inactive. With `CC(=NC#N)N(C)Cc1ccc(Cl)nc1`, the call was inactive. On the same count and under the same terms, under `CC(C)[C@H](C(=O)O[C@H](C#N)c1cccc(Oc2ccccc2)c1)c1ccc(Cl)cc1` stands “inactive”; under `CCOP(=O)(SC(C)CC)N1CCSC1=O` (centres undefined), “inactive”.

Read-out in the next assay: Cyclin D2 (CCND2), CCND2 (gene 894)
Put plainly: LTEA_HepaRG_CCND2: Life Technologies and Expression Analysis (LTEA) Assay for Cyclin D2 (CCND2) using HepaRG (AID 2283449). To be noted: mRNA level, 48 h; actives raise or lower the signal. The method, boiled down:
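Read-out is CCND2 mRNA level measured by qRT-PCR in human HepaRG liver cells and normalised to three housekeeping genes. Chemicals were applied for 48 h at up to 100 uM, with gain or loss fitted relative to 0.5% DMSO.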
Consider `CSC1=N[C@@](C)(c2ccccc2)C(=O)N1Nc1ccccc1`, for which the result was inactive. The same measure, in the same setting: under `CCC(CC)Nc1c([N+](=O)[O-])cc(C)c(C)c1[N+](=O)[O-]` stands “inactive”.

For `Nc1c(Cl)cc([N+](=O)[O-])cc1Cl`, the call was inactive. In the case of `CCCCOC(=O)c1ccccc1C(=O)O`, the call was inactive. Take `CCOP(=S)(OCC)OC(Cl)C(Cl)(Cl)Cl` (centres undefined): the call was inactive.

Consider `CC1=NNC(=O)N(/N=C/c2cccnc2)C1`, for which the result was inactive. For `CCc1cccc(CC)c1N(COC)C(=O)CCl`, the call was inactive. Turning to `COP(=O)(OC)OC(Br)C(Cl)(Cl)Br` (centres undefined), the compound was classed as inactive.

Turning to `CCCCSP(=O)(SCCCC)SCCCC`, the result was inactive. Consider `CCOP(=S)(Oc1cnc(C(C)(C)C)nc1)OC(C)C` (centres undefined), for which the compound was called inactive. Still for that read-out and setting: in the case of `CC[C@H](C)[C@H]1O[C@]2(C=C[C@@H]1C)C[C@@H]1C[C@@H](C/C=C(\C)[C@@H](O[C@H]3C[C@H](OC)[C@@H](O[C@H]4C[C@H](OC)[C@@H](NC)[C@H](C)O4)[C@H](C)O3)[C@@H](C)/C=C/C=C3\CO[C@@H]4[C@H](O)C(C)=C[C@@H](C(=O)O1)[C@]34O)O2` it was “inactive”. As to `C[N+]1(C)CCCCC1`, the call was inactive. Same read-out and setting: in the case of `CCCCOC(=O)[C@@H](C)Oc1ccc(Oc2ccc(C#N)cc2F)cc1` it was “inactive”; in that of `CN(C)[C@@H]1C(=O)C(C(N)=O)=C(O)[C@@]2(O)C(=O)C3=C(O)c4c(O)cccc4[C@@](C)(O)[C@H]3[C@H](O)[C@@H]12`, “inactive”; in that of `CCOC(=O)CC(SP(=O)(OC)OC)C(=O)OCC` (centres undefined), “inactive”. For the compound `CCCOc1nn(C(=O)NS(=O)(=O)c2ccccc2C(=O)OC)c(=O)n1C`, the AC50 is 67.7 µM (active).

As for `CCOP(=S)(OCC)SCCSCC`, the outcome was inactive. The same measure, in the same setting: in the case of `S=C1NCCN1` it was “inactive”. On to `CON=C(C(=O)OC)c1ccccc1CON=C(C)c1cccc(C(F)(F)F)c1`, for which the outcome was inactive. The same measure, in the same setting: under `COP(=O)(OC)SCn1c(=O)oc2cc(Cl)cnc21` stands “inactive”; under `O=[N+]([O-])c1cc(C(F)(F)F)c(Cl)c([N+](=O)[O-])c1Nc1ncc(C(F)(F)F)cc1Cl`, “inactive”; under `Cc1ccn2nc(S(=O)(=O)Nc3c(F)cccc3F)nc2n1`, “inactive”. Still for that read-out and setting: under `N#CSCSC#N` stands “inactive”; under `C=C(C)[C@H]1Cc2c(ccc3c2O[C@@H]2COc4cc(OC)c(OC)cc4[C@@H]2C3=O)O1`, “inactive”; under `CC(=NC#N)N(C)Cc1ccc(Cl)nc1`, “inactive”.

In the case of `CC(C)[C@H](C(=O)O[C@H](C#N)c1cccc(Oc2ccccc2)c1)c1ccc(Cl)cc1`, the compound was called inactive.
